Experimental data reported in PubChem BioAssay AID1626 (SRMLSC, 2009).
In all, about 220,000 compounds went through this assay and about 2,000 (0.91%) were called active. Roughly 2% stayed inconclusive and do not appear here. These entries were drawn from the full list. Results with a measured potency or affinity are listed apart. A number with no mark means an inactive call. Cut-off read from the data, not from the text of the source: inconclusive = inhibition above about 80% without an active follow-up result; inactive = below that; test concentration not stated here.

Assay: M. tuberculosis H37Rv growth inhibitors, H37Rv strain (AID 1626);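 note: bacteria incubated seven days before Alamar blue readout; 0% = bacteria only wells and 100% = bacteria with antibiotic wells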
Conditions: hits give high values, concentration not given here

| SMILES | inhibition |
| --- | --- |
| Cc1cccn2cc(-c3ccc(S(=O)(=O)N4CCCCC4)cc3)nc12 | 0.16% |
| CN1CCN(c2nc(-c3ccncc3)nc3ccccc23)CC1 | 3.8% |
| Oc1ccccc1-c1nc(N2CCCC2)c2ccccc2n1 | -6.53% |
| CC1CCN(c2nc(-c3ccccc3O)nc3ccccc23)CC1 | -2.32% |
| c1ccc2c(c1)nc(N1CCCCCC1)c1ccccc12 | 3.85% |
| CC1CCN(c2ncnc3ccccc23)CC1 | -8.39% |
| c1ccc2c(c1)nc(N1CCCCC1)c1ccccc12 | 12.2% |
| c1ccc2c(N3CCCCC3)nc(N3CCCC3)nc2c1 | -8.46% |
| c1ccc2c(N3CCCC3)nc(-c3ccncc3)nc2c1 | 6.26% |
| CC(C)(C)NS(=O)(=O)c1cc(C(=O)O)ccc1Cl | -11.1% |
| Cc1c(C#N)c(=O)c(-[n+]2ccccc2)c([S-])n1-c1ccc(Cl)cc1 | 3.17% |
| O=C(O)c1ccc(NC2=C(n3nnc4ccccc43)C(=O)c3ccccc3C2=O)cc1 | -3.22% |
| Cc1cc([N+](=O)[O-])c(Cl)cc1NC(=O)C(C)C | -3.38% |
| O=C(O)c1ccc2c(c1)-c1nc3ccccc3n1C2=O | -6.82% |
| COc1ccc(-c2ccc3ccccc3n2)cc1OC | 12.8% |
| Cc1ccc(C)c(NC(=S)N2CCN(Cc3ccccc3)CC2)c1 | -5.34% |
| Cc1cc(C)cc(N(C(C)C(=O)N2CCCCC2)S(C)(=O)=O)c1 (configuration not stated) | 7.53% |
| O=C(COc1ncnc2ccccc12)N1CCN(c2ccccc2)CC1 | 5.1% |
| COC(=O)c1ccc2ccccc2n1 | -11.4% |
| NNC(=O)c1ccc2ccccc2n1 | 27% |
| COc1ccc(-n2cc(-c3ccccc3)c3c(N4CCN(CCO)CC4)ncnc32)cc1 | 0.66% |

| SMILES | inhibition |
| --- | --- |
| CCOc1ccc(-n2cc(-c3ccccc3)c3c(=O)[nH]cnc32)cc1 | 64.1% |
| O=P1(Oc2ccccc2)OCCCS1 (configuration not stated) | 12.1% |
| COC(=O)CC(c1ccc(F)cc1)n1c(C)ccc1C (configuration not stated) | -0.04% |
| Oc1ccccc1-c1nc(NCc2ccco2)c2ccccc2n1 | -6.38% |
| c1ccc(Nc2nc(NCC3CCCO3)c3ccccc3n2)cc1 (configuration not stated) | 2.76% |
| c1ccc(CN2CCC(Nc3nc(-c4cccnc4)nc4ccccc34)CC2)cc1 | 11.5% |
| Oc1ccccc1-c1nc(NCC2CCCO2)c2ccccc2n1 (configuration not stated) | 9.18% |
| c1ccc(CN2CCC(Nc3ncnc4sccc34)CC2)cc1 | 7.78% |
| Fc1ccccc1-c1nc(NCc2ccco2)c2ccccc2n1 | 0.67% |
| c1cncc(-c2nc(NCc3ccco3)c3ccccc3n2)c1 | -4.8% |
| Cc1ccccc1Nc1nc(NCc2ccco2)c2ccccc2n1 | 1.73% |
| CCCn1c(CN2CCN(c3cccc(Cl)c3)CC2)nc2c1c(=O)n(C)c(=O)n2C | 7.42% |
| Cc1cc(C)nc(-n2ncc3c2CC(c2ccc(F)cc2)CC3=O)n1 (configuration not stated) | -3.92% |
| CCCN1CCN(C(=O)Cn2c(=O)oc3cc(S(=O)(=O)NCc4ccccc4)ccc32)CC1 | 0.47% |
| O=C1CCC/C1=c1\s/c(=C\c2cccnc2)c(=O)n1-c1ccccc1 | -3.57% |
| CCCCCCCCC(=O)NNC(=O)c1c(O)c2ccccc2n(CCC)c1=O | 1.3% |
| CCOC(=O)c1sc2nc(CC(=O)OC)nc(NCc3ccc(F)cc3)c2c1C | -2.66% |
| CC(NC(=O)c1cccc(N2CCCC2=O)c1)c1ccc2c(c1)OCCO2 (configuration not stated) | -0.45% |
| COCC(N)(c1ccccc1)c1nc2ccccc2n1C (configuration not stated) | -3.7% |
| Cn1c(Cc2ccccc2)nnc1SCC(=O)N1CCCCC1 | -3.96% |
| CCOC(=O)c1sc2nc(C)c3c(c2c1N)CC(C)(C)OC3 | -1.95% |

| SMILES | inhibition |
| --- | --- |
| N#CCCN(C(=O)COC(=O)C1CCN(S(=O)(=O)c2cccs2)CC1)c1ccccc1 | 3.1% |
| CCOC(=O)C1C(=O)NC(c2ccccc2)=NC1c1ccc(O)c(OC)c1 (configuration not stated) | 2.45% |
| CC(C)(C)C(=O)O/N=C(\N)Cc1ccc(-c2csnn2)cc1 | -5.08% |
| c1csc(CNc2nc(-c3cccs3)nc3ccccc23)c1 | 9.19% |
| c1ccc(-c2nc(NCc3cccnc3)c3ccccc3n2)cc1 | 7.56% |
| Clc1cccc(-c2nc(NCc3cccnc3)c3ccccc3n2)c1 | 74.3% |
| c1ccc(CNc2nc(-c3cccs3)nc3ccccc23)cc1 | 13.4% |
| CCC(C)NC(=O)CN(c1cc(C)ccc1OC)S(C)(=O)=O (configuration not stated) | -5.3% |
| CCOc1ccc(-c2nnc(N3CCCCC3)c3ccccc23)cc1 | -1.05% |
| c1nc(NCC2(N3CCOCC3)CCCCC2)c2ccsc2n1 | -2.31% |
| O=S(=O)(c1ccccc1F)N1CCN(C(=S)NCc2ccccc2)CC1 | -2.02% |
| O=C(Nc1cccc(F)c1)C1CCN(C(=O)c2ccc(Cl)cc2)CC1 | -0.97% |
| CCN(CC(=O)Nc1ccc(C(=O)OC)cc1)Cc1ccccc1 | 7.78% |
| COc1ccc(N2CC(C(=O)Nc3nnc(SCC(=O)c4ccccc4)s3)CC2=O)cc1 (configuration not stated) | 11.9% |
| CCN(CC)CCC(c1ccc(N(C)C)cc1)c1c(OC)cc(OC)c2ccc(=O)oc12 (configuration not stated) | -0.96% |
| CCN(CC)CCC(c1cc(OC)c(OC)c(OC)c1)c1c(OC)cc(OC)c2c(C)cc(=O)oc12 (configuration not stated) | -8.36% |
| CCN(CC)CCC(c1cc(OC)c(OC)c(OC)c1)c1c(OC)cc(OC)c2c(-c3ccccc3)cc(=O)oc12 (configuration not stated) | 12.6% |
| CCN(CC)CCC(c1cc(OC)c(OC)c(OC)c1)c1c(OC)cc(OC)c2ccc(=O)oc12 (configuration not stated) | -19% |
| Cc1ccc(CNc2ncccc2-c2nc3cc(Cl)ccc3o2)cc1 | -4.72% |
| COc1ccc(NC(=O)c2cccnc2Nc2ccc(OC)cc2)cc1 | 10.9% |
